Measured values published in the supplement of paper PMC12669032.
Values without a mark were called inactive.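 How the source made its calls: active = AUC reduced over 20% with Padj below 0.05 in at least 2 of 3 replicates; inactive = otherwise.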

Columns and labels:
Test in all cases: growth AUC relative to DMSO control (median of replicates) (fraction); higher = more growth (less inhibition), active = hit call of the paper
Details in all cases: 20 µM; 24 h
Akkermansia muciniphila = tested on: Akkermansia muciniphila
Method in brief: (§1)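 OD600 was recorded every hour for 24 h in anaerobic monocultures of gut bacteria kept at 37 °C in mGAM, seeded at OD600 0.05 and given 20 µM compound in 1% DMSO. The area under each growth curve was scaled to the plate median of solvent-only wells, or to row and column medians for the industrial chemical plate. Before this step, the minimum OD was set to 0. Reported values are medians of three biological replicates run on separate days.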

Bacteroides caccae = tested on: Bacteroides caccae
Method in brief: as §1

Bacteroides clarus = tested on: Bacteroides clarus
Method in brief: as §1

Bacteroides dorei = tested on: Bacteroides dorei
Method in brief: as §1

Bacteroides stercoris = tested on: Bacteroides stercoris
Method in brief: as §1

[1] = tested on: Bacteroides thetaiotaomicron
Method in brief: as §1

Bacteroides uniformis = tested on: Bacteroides uniformis
Method in brief: as §1

[2] = tested on: Bifidobacterium longum subsp. longum
Method in brief: as §1

Clostridium difficile = tested on: Clostridium difficile
Method in brief: as §1

Collinsella aerofaciens = tested on: Collinsella aerofaciens
Method in brief: as §1

Coprococcus comes = tested on: Coprococcus comes
Method in brief: as §1

Escherichia coli ED1a = tested on: Escherichia coli ED1a
Method in brief: as §1

Escherichia coli IAI1 = tested on: Escherichia coli IAI1
Method in brief: as §1

Eubacterium rectale = tested on: Eubacterium rectale
Method in brief: as §1

[3] = tested on: Fusobacterium nucleatum subsp. animalis
Method in brief: as §1

Lactobacillus gasseri = tested on: Lactobacillus gasseri
Method in brief: as §1

Lactobacillus paracasei = tested on: Lactobacillus paracasei
Method in brief: as §1

Odoribacter splanchnicus = tested on: Odoribacter splanchnicus
Method in brief: as §1

[4] = tested on: Parabacteroides distasonis
Method in brief: as §1

Parabacteroides merdae = tested on: Parabacteroides merdae
Method in brief: as §1

SMILES	growth AUC (Akkermansia muciniphila)	growth AUC (Bacteroides caccae)	growth AUC (Bacteroides clarus)	growth AUC (Bacteroides dorei)	growth AUC (Bacteroides stercoris)	growth AUC [1]	growth AUC (Bacteroides uniformis)	growth AUC [2]	growth AUC (Clostridium difficile)	growth AUC (Collinsella aerofaciens)	growth AUC (Coprococcus comes)	growth AUC (Escherichia coli ED1a)	growth AUC (Escherichia coli IAI1)	growth AUC (Eubacterium rectale)	growth AUC [3]	growth AUC (Lactobacillus gasseri)	growth AUC (Lactobacillus paracasei)	growth AUC (Odoribacter splanchnicus)	growth AUC [4]	growth AUC (Parabacteroides merdae)
O=c1cc(Cl)[nH]nc1-c1ccccc1	0.833	1.01	0.967	1.05	0.777	1.02	1.01	0.954	1.07	0.983	0.973	0.956	0.954	0.939	0.995	0.992	0.748	1.02	1.02	0.982
CC(C)c1cccc2c(=O)c3ccccc3sc12	1.1	0.922	1.03	0.913	1.21	0.963	0.995	1.06	0.895	0.95	0.979	1.03	1.04	1	1.19	0.968	1.05	1.05	0.952	0.885
CCCCOC(=O)COc1ccc(Cl)cc1Cl	1.06	0.975	1.02	0.996	1.09	0.987	1.02	0.965	0.999	0.957	0.991	0.981	1.03	0.979	1.08	1.06	0.839	0.946	0.994	0.979
c1cc2ccc3ccc4ccc5cccc6c(c1)c2c3c4c56	0.936	1	1	1.01	1	1	1	1.03	0.971	0.993	1.01	1.04	1.01	0.999	0.946	0.994	1.02	1.01	1.04	1.02
Clc1ccc(C(c2ccccc2Cl)C(Cl)Cl)cc1 (stereo not given)	1.21	1.01	0.936	0.976	0.856	0.988	0.943	1.03	1	0.847	1.03	1	0.978	0.952	1.01	0.496	1.04	1.02	0.615 (active)	0.976
CCc1cccc(C)c1N(C(=O)C(=O)O)[C@@H](C)C(=O)O	1.17	0.993	1.02	0.963	1.06	0.999	0.999	0.908	0.903	0.986	1.02	1.01	0.988	1.12	1.03	0.853	1.01	0.95	0.809	1.03
CCOCOc1ccc(C(=O)Nc2cccc(Cl)c2Cl)cc1	1.04	0.855	0.881	0.972	0.836	0.884	0.912	0.907	1.02	0.956	0.977	0.977	0.953	0.961	0.901	1.05	0.985	0.975	0.976	0.961
COc1nc(NC(=O)NS(=O)(=O)c2ccccc2C(F)(F)F)nc(C(F)(F)F)n1	1.06	1.03	0.979	0.971	1	0.974	1	1.01	0.987	1.01	1.01	0.99	1	0.979	0.988	0.899	0.986	1.06	0.996	0.964
